CendR NRP1 mod: modulators of CendR peptide binding to NRP-1, primary screen, biochemical, fluorescence polarization, uHTS. Neuropilin-1 (Homo sapiens), O14786. FAM-RPARPAR peptide binding to NRP-1. inhibition, % at 25 µM. hit rate 0.85% among 360,000. AID 602438, 2012;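 active = inhibition or corrected inhibition above about 18%, plus a signal ratio from 0.5 to 1.5, limit read from the data, passing the limit was not always enough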
Target sequence (O14786 whole entry, looked up): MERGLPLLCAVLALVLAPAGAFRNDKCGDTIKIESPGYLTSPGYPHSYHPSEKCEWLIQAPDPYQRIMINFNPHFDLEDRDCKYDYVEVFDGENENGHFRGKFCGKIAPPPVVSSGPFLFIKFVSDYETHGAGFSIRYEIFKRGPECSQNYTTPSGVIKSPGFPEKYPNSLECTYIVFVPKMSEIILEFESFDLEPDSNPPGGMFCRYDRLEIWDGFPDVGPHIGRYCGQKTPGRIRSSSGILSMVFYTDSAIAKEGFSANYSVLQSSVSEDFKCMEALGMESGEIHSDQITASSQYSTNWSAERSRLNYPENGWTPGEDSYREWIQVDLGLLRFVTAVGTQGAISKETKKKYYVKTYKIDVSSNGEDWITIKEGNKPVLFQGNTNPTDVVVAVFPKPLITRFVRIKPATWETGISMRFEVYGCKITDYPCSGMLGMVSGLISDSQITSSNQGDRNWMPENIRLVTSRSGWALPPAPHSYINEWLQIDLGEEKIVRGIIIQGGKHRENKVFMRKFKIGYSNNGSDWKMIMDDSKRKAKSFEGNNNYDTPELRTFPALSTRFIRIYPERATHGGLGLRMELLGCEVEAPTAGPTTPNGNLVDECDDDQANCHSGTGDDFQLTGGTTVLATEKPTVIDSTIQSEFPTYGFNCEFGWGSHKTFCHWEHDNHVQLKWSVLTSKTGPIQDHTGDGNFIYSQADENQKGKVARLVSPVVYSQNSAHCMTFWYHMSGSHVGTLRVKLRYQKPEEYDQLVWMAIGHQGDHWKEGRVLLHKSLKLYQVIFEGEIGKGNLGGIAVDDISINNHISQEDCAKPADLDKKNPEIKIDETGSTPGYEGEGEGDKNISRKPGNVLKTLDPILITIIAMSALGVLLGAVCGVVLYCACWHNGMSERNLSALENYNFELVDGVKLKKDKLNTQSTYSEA
MEKK2 WT-MEK5: modulators of MEK5 binding to wildtype MEKK2, primary screen, biochemical, multiplex bead flow cytometry, Alexa488-MEK5; AID 1531, 2009; Alexa488-MEK5 binding to MEKK2 WT; actives lie on both sides; binding response (% of control), % at 10 µM; hit rate 1.1% among 290,000; in the data active = binding response below about 67% or above about 130%
MEKK2 mut-MEK5: MEK5 binding signal on mutant MEKK2 PB1, primary screen, biochemical, multiplex bead flow cytometry, Alexa488-MEK5. Alexa488-MEK5 binding to MEKK2 mutant. percent response, % at 10 µM. hit rate 0.35% among 290,000; in the data active = percent response above about 24%, passing the limit was not always enough
SKN-1 inh: suppressors of acrylamide-induced Pgst-4::GFP reporter in worms, primary screen, SKN-1 inhibitor project, whole organism, uHTS, GFP/RFP fluorescence ratio, strain VP596 | C. elegans VP596 Pgst-4::GFP/RFP ratio, 24 h | AID 624304, 2012 | inhibition, % at 21.8 µM | hit rate 0.49% among 360,000;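 active = interference check ratio from 0.5 to 1.5 plus GFP to RFP signal ratio inhibition reaching or exceeding a fixed threshold, cut at about 30% in these data, passing the limit was not always enough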
MEKK3 PB1 HTS: modulators of MEKK3-MEK5 PB1 binding, primary screen, biochemical, wildtype MEKK3, multiplex bead flow cytometry, Alexa488-MEK5 | Mitogen-activated protein kinase kinase kinase 3 (Homo sapiens), Q99759 | bead-based flow cytometry, Alexa488-MEK5 binding to MEKK3; actives lie on both sides; 0 = blocked by unlabeled MEK5, 100 = vehicle | binding response (% of control), % at 10 µM | hit rate 1.4% among 290,000 | AID 1529, 2009;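 active = binding response more than 3 SD above or below the average of its plate-row segment, actives on both sides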;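 also: Alexa488 bead fluorescence after subtracting the streptavidin-only scavenger bead signal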
MEKK2wt confirm: modulators of MEK5 binding to wildtype MEKK2, confirmation, biochemical, single concentration, multiplex bead flow cytometry; shares compounds with MEKK3 PB1 HTS; Alexa488-MEK5 binding to MEKK2 WT; actives lie on both sides; binding response (% of control), % at 10 µM; hit rate 2.4% among 5,900; in the data active = binding response below about 16% or above about 210%; inactive = in between
MEKK2mut confirm: mutant MEKK2 PB1-MEK5 binding signal retest – biochemical, single concentration, multiplex bead flow cytometry, confirmation; hit rate 2% among 5,900; shares compounds with MEKK3 PB1 HTS; Alexa488-MEK5 binding to MEKK2 mutant; percent response, % at 10 µM; in the data active = percent response mostly above about 71%, no sharp cut-off; inactive = mostly below about 38%;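 also: higher means compound restores mutant binding toward wildtype level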
MEKK3 confirm: MEKK3 wild-type PB1 binding to MEK5, inhibitors, confirmation, biochemical, bead multiplex flow cytometry, single concentration, wildtype. shares compounds with MEKK3 PB1 HTS. Alexa488-MEK5 binding to MEKK3; hits give low values. binding response (% of control), % at 10 µM. hit rate 1.8% among 5,900. AID 1894, 2009;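 active = binding response below 72% of control, or above a set upper limit, though filed actives all read lower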;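 also: 100% = DMSO only wells and 0% = binding blocked by excess unlabeled MEK5; lower values mean stronger disruption of MEK5 binding to MEKK3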
Active calls of the source: *; . = not tested or not shown; [ ] = dose if it differs, or a comment. This is a sample that favours compounds with a hit; in the whole collection about 3.2% have one here.

SMILES	CendR NRP1 mod	MEKK2 WT-MEK5	MEKK2 mut-MEK5	SKN-1 inh	MEKK3 PB1 HTS	MEKK2wt confirm	MEKK2mut confirm	MEKK3 confirm
O=C1C=C(C2OC(CO)C(O)C2O)C(=O)N1 (stereo not drawn)	-1	.	.	-11	.	.	.	.
COc1ccc(C)cc1NC(=O)CNC(c1ccccc1)c1ccc(C)cc1 (stereo not drawn)	-4	100	-1	0	101	.	.	.
Cn1cnnc1SCc1ccc(C(=O)N/N=C(/CCC(=O)O)c2ccc(C(C)(C)C)cc2)cc1	-2	.	.	18	.	.	.	.
O=C(NCc1ccncc1)C1Cc2c(-c3ccccc3Oc3ccccc3)ccnc2O1 (stereo not drawn)	-3	.	.	1	.	.	.	.
COc1ccc(C(=O)C(=O)N2CCC(c3ccccc3)CC2)cn1	16	.	.	3	.	.	.	.
COc1ccc(-n2c(=O)c3ccccc3n(CC(=O)NC3CCCCC3)c2=O)cc1	6	121	4	-11	124*	104	2	102
COCCN1C=C2C(=O)C(C)(OC(=O)CCC(=O)OC)C(=O)C(Br)=C2C=C1c1ccc(OC)cc1 (stereo not drawn)	13	96	1	30	97	.	.	.
COc1ccc(-c2csc(NC(=O)C3CCCCN3S(=O)(=O)c3ccccc3)n2)cc1 (stereo not drawn)	14	90	-6	0	80*[inhibitor]	95	-5	95
CC1CCN(CC(=O)Nc2ccccc2C(=O)c2ccccc2)CC1	16	104	6	16	105	.	.	.
CC(NC(=O)c1c(N)[nH]c(C(=O)c2ccccc2)c1-c1ccccc1Br)c1cccc2ccccc12 (stereo not drawn)	-26	.	.	5	.	.	.	.
Cc1cc(NC(=O)CCC(=O)N(Cc2ccco2)C(C)(C)C(=O)NC2CCCCC2)no1	-3	93	3	-16	100	.	.	.
Cc1ccc(S(=O)(=O)N2CC=C(c3ccc(F)cc3)CC2)cc1	4	106	3	-1	140*	100	1	106
O=C(CCc1nnc(CCCc2ccccc2)o1)NCCc1ccccc1	13	98	-6	-2	99	.	.	.
COCCNC(=O)C(=O)NCC1OCCN1S(=O)(=O)c1ccc2c(c1)OCCO2 (stereo not drawn)	6	124	23	-4	129*	104	4	105
COc1ccccc1Nc1nnc(SCc2cc(=O)n3cc(C)ccc3n2)s1	20	111	1	13	142*	90	-10	92
CCOC(=O)C1=C(N)OC2=C(C(=O)CC(C)(C)C2)C1c1ccc(CC)s1 (stereo not drawn)	17	41*[inhibitor]	-15	10	40*[inhibitor]	95	-4	102
CCOC(=O)C1=C(C)NC2=C(C(=O)CC(c3cccs3)C2)C1c1cccs1 (stereo not drawn)	9	79	3	4	72*[inhibitor]	96	0	101
CCOc1ccccc1OCCCC(=O)Nc1sccc1C(N)=O	-12	111	1	-7	151*	103	4	104
O=C(CNC(=O)c1cccc(Br)c1)N/N=C/c1cc(Br)cc(Br)c1O	-8	123	22	3	151*	108	4	105
CCCCn1nnnc1C(c1cc2ccccc2o1)N1CCN(C(=O)OCC)CC1 (stereo not drawn)	11	.	.	18	.	.	.	.
O=C(NC1(C(F)(F)F)N=C(c2ccccc2)NC1=O)c1ccccc1F (stereo not drawn)	8	106	0	-5	134*	109	12	105
O=C(COC(=O)CCC(NC(=O)OCc1ccccc1)C(=O)OCC(=O)Nc1ccccc1)Nc1ccccc1 (stereo not drawn)	-3	113	1	2	152*	109	4	103
Cc1cccc2c1-c1sc(C(=O)Nc3ccccc3N3CCN(C)CC3)cc1CO2	4	162*	4	13	103	198	46	111
CCOC(=O)C1CCN(C(=O)C2CCN(c3nc4ccc(OC)cc4s3)CC2)CC1	14	118	7	-28	122*	110	8	108
Cc1ccc(SCC(=O)OC(C)C(=O)NC2CCCCC2C)c(C)c1 (stereo not drawn)	-10	.	.	-5	.	.	.	.
CC1(C(=O)Nc2ccc3c(c2)OCCO3)CSCC(=O)N1CCCN1CCOCC1 (stereo not drawn)	13	.	.	-2	.	.	.	.
O=C(CCc1nnc2ccc(NCc3ccco3)nn12)Nc1ccccc1F	12	100	6	16	100	.	.	.
CC(=O)c1cc2c(cc1N/C(=N/S(=O)(=O)c1ccccc1)c1ccc(Cl)cc1)OCO2	0	102	0	4	129*	96	-4	100

Screens: PubChem, several laboratories
